This is one part of a sample in which hits are shown more often than they occur.
IDE exosite inh – displaces the probe from the exo-site of human IDE | P14735 | purified IDE, FL-6b probe fluorescence polarization; hits give low values | z-score at 20 µM | hit rate 6.3% among 17,000 | AID 1259349;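 active means z-score of -3 or lower, meaning strong loss of probe binding signal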;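 further: His-tagged human IDE residues 42-1019 made in E. coli with 30 nM FL-6b probe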
Target sequence (P14735 42-1019 limits assumed): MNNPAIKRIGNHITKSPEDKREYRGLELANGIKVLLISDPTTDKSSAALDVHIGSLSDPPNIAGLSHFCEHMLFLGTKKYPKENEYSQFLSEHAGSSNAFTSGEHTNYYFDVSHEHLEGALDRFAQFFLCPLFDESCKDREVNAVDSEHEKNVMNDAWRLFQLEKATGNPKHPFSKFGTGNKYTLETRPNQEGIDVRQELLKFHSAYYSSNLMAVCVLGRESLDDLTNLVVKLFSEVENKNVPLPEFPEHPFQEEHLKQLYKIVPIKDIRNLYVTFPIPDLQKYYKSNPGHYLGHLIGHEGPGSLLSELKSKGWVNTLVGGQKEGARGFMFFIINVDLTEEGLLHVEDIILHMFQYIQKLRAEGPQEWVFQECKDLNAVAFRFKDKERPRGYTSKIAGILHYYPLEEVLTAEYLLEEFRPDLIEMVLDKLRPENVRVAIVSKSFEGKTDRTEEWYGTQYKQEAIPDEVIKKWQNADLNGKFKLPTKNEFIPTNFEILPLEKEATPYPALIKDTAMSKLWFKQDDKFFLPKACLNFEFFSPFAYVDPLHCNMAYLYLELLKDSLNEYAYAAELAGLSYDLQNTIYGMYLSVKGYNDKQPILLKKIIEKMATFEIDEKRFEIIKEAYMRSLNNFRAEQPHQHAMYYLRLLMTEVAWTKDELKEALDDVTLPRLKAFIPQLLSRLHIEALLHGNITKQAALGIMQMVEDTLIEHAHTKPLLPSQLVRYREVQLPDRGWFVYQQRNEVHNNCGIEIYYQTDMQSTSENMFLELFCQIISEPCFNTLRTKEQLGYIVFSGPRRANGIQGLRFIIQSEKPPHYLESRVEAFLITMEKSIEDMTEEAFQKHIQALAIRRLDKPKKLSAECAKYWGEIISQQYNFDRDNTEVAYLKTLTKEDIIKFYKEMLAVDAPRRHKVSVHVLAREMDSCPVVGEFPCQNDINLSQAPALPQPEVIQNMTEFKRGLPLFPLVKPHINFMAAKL
Hits are given with their value; ! = a repeat was not active.

Results for O=C(C[C@@H]1CC[C@@H](NC(=O)c2ccc(F)cc2)[C@@H](CO)O1)NCCc1ccccc1 ?
IDE exosite inh: inactive

How did COc1ccc2c3c([nH]c2c1)[C@@H](CO)N(C(=O)CC1CC1)CC31CCN(C(=O)c2ccccc2)CC1 do in these assays?
IDE exosite inh: inactive

How did COc1ccc(-c2ccc([C@@H]3[C@H]4CN(CC5CCOCC5)CCCCN4[C@H]3CO)cc2)cc1 do in these assays?
IDE exosite inh: inactive

How did OC[C@@H]1[C@H](c2ccc(C#Cc3ccccc3)cc2)[C@@H]2CN(CC3CCOCC3)CCCCN12 do in these assays?
IDE exosite inh: -3.9

What do the screens show for `O=C1CN(S(=O)(=O)c2ccccc2)C[C@H]2[C@@H](c3ccc(C#Cc4ccccc4)cc3)[C@@H](CO)N12`?
IDE exosite inh: inactive

Results for OC[C@@H]1[C@H](c2ccc(-c3cccnc3)cc2)[C@@H]2CN(CC3CC3)CCCCN12 ?
IDE exosite inh: inactive

How did O=C(NC1CCCC1)N[C@@H]1C=C[C@H](CC(=O)N2CCOCC2)O[C@@H]1CO do in these assays?
IDE exosite inh: inactive

Results for CCC(=O)N1[C@@H](C#N)[C@@H](c2ccccc2-c2ccccc2)[C@@H]1CO ?
IDE exosite inh: inactive

Results for CC(=O)NC[C@@H]1[C@H](c2ccc(-c3ccccc3F)cc2)[C@@H](CO)N1C(=O)C1CC1 ?
IDE exosite inh: inactive

How did Cc1ccccc1-c1ccc([C@H]2[C@@H](CO)N3CCCCN(CC4CC4)C[C@H]23)cc1 do in these assays?
IDE exosite inh: -11

Results for COc1ccccc1-c1ccc([C@@H]2[C@@H](C#N)N(C(=O)NC3CCCCC3)[C@@H]2CO)cc1 ?
IDE exosite inh: -10

What do the screens show for `COc1ccccc1-c1ccc([C@@H]2[C@@H](C#N)N(C(=O)NC(C)C)[C@@H]2CO)cc1`?
IDE exosite inh: -13

How did CO[C@@H]1CN(C)C(=O)c2cc(NS(=O)(=O)c3cn(C)cn3)ccc2OC[C@H](C)NC[C@H]1C do in these assays?
IDE exosite inh: inactive

How did O=C(c1ccc(F)cc1)N1CCCCN2[C@H](C1)[C@H](c1ccc(/C=C/c3ccccc3)cc1)[C@@H]2CO do in these assays?
IDE exosite inh: inactive

How did CN1C(=O)c2cc(NS(=O)(=O)c3ccccc3Cl)ccc2OC[C@H]2O[C@@H](CC(=O)Nc3cc(F)ccc3F)CC[C@@H]21 do in these assays?
IDE exosite inh: inactive

What do the screens show for `O=C(CN1CCOCC1)N1CCCCN2[C@H](CO)[C@H](c3ccc(/C=C/c4ccccc4)cc3)[C@H]2C1`?
IDE exosite inh: inactive

Results for CO[C@@H]1CC[C@H]2CCN(C)C(=O)[C@@H](C)CN(C)C(=O)c3cc(C#N)ccc3OC[C@@H]1O2 ?
IDE exosite inh: inactive

What do the screens show for `O=C(Cc1ccccn1)N[C@@H]1CC[C@H](CCNS(=O)(=O)c2cccc(F)c2)O[C@@H]1CO`?
IDE exosite inh: inactive

Results for CN1C(=O)c2cc(NS(C)(=O)=O)ccc2OC[C@@H]2O[C@@H](CC(=O)N3CCOCC3)CC[C@H]21 ?
IDE exosite inh: inactive

Results for CCCNC(=O)N1C[C@@H]2[C@H](c3ccccc31)[C@H](CO)N2Cc1cccc(OC)c1 ?
IDE exosite inh: inactive

How did CCNC[C@@H]1[C@@H](c2ccc(-c3ccc(F)cc3)cc2)[C@@H](CO)N1C(=O)C1CC1 do in these assays?
IDE exosite inh: inactive

What do the screens show for `Cc1ccc(S(=O)(=O)N2[C@@H]3CNC[C@H]2C3c2ccc(-c3cccc(C)c3)cc2)cc1` (stereo not given in full)?
IDE exosite inh: inactive

How did OC[C@@H]1[C@H](c2ccc(-c3ccccc3)cc2)[C@H]2CN(Cc3ccccn3)CCCCN12 do in these assays?
IDE exosite inh: inactive

What do the screens show for `O=C(NC1CCCC1)N1[C@@H]2CNC[C@H]1C2c1ccc(-c2cccnc2)cc1` (stereo not given in full)?
IDE exosite inh: inactive

What do the screens show for `N#C[C@@H]1[C@H](c2ccc(-c3ccccc3F)cc2)[C@H](CO)N1C(=O)C1CCOCC1`?
IDE exosite inh: inactive

How did Cc1ccc(-c2ccc([C@H]3[C@@H](CO)N4C(=O)CN(C(=O)CN5CCOCC5)C[C@@H]34)cc2)cc1 do in these assays?
IDE exosite inh: inactive

How did COc1ccccc1C#Cc1ccc([C@H]2[C@H](C#N)N(C(=O)C3CC3)[C@H]2CO)cc1 do in these assays?
IDE exosite inh: -7.58

What do the screens show for `C[C@H](NC(=O)C[C@@H]1C=C[C@H](NC(=O)c2cccnc2)[C@@H](CO)O1)c1ccccc1`?
IDE exosite inh: inactive

What do the screens show for `COc1cccc(-c2ccc(C3[C@H]4CNC[C@@H]3N4C(=O)NC3CCCCC3)cc2)c1` (stereo not given in full)?
IDE exosite inh: -3.8!

What do the screens show for `CN1C(=O)c2cc(NC(=O)Cc3cccs3)ccc2OC[C@@H]2O[C@@H](CC(=O)NCCCN3CCOCC3)CC[C@H]21`?
IDE exosite inh: inactive

Results for COc1ccc2c3c([nH]c2c1)[C@H](CO)N(S(C)(=O)=O)CC31CN(C(=O)Cc2cccnc2)C1 ?
IDE exosite inh: inactive

Results for O=C(CC1CC1)N1CC(=O)N2[C@H](CO)[C@H](c3ccc(C#Cc4cccc(F)c4)cc3)[C@H]2C1 ?
IDE exosite inh: -3.94
